biological target: ACOT6; assay: pooled miR-30 sensor sort-seq; sequence = guide strand; conditions: shRNA
Also: reference of the scale not given here.

| Sequence | sensor-assay potency score (higher = more potent) |
| --- | --- |
| AATACTAGGACCTTTCACCTTT | 0.28 |
| TTGGTGATTGTGTTCCTCCAGT | -0.204 |
| TAGTGATTTTTACTTTTCCTAG | -1.27 |
| TATCCTTGTAATGTAGAGGAGC | -0.764 |
| TTAGGAATAATCATATCCTTGT | 0.922 |

biological target: ACRV1; assay: as above; conditions: shRNA

| Sequence | sensor-assay potency score (higher = more potent) |
| --- | --- |
| TTCTTTAACATGCACTGCTGGG | -0.734 |
| TTGAACCATGAATTGGAGTTTT | -1.17 |
| TTCAAAGATCTTCTTTAACATG | -1.23 |
| TCAAAGATCTTCTTTAACATGC | -0.277 |
| TCTTTAACATGCACTGCTGGGA | -0.397 |
| TTAGGCTGACTTGATGTTCCTC | -0.162 |
| ATCTTCTTTAACATGCACTGCT | -0.185 |
| TGAAGTTTGATGATCTATGGAG | 0.139 |
| TTTGCATCCTCGTTCCATGGGA | 0.226 |
| TTTAACATGCACTGCTGGGAAT | -1.59 |
| TTTTCCACCTTCAAAGATCTTC | -0.56 |
| TAGGCTGACTTGATGTTCCTCT | 0.616 |
| TCTTCTTTAACATGCACTGCTG | -0.6 |
| TCGACAGCATATAATTTGCATC | -1.21 |
| ATTCATATAAGCACATGTGTAG | -0.436 |
| TTCGACAGCATATAATTTGCAT | -0.0881 |
| TTGCATCCTCGTTCCATGGGAG | 0.0526 |
| TAATATTGTGCCTGAAGGCTGT | 0.0194 |
| TAATTTGCATCCTCGTTCCATG | -0.581 |
| ATAATTTGCATCCTCGTTCCAT | -0.172 |

biological target: ACSL3; assay: as above; conditions: shRNA

| Sequence | sensor-assay potency score (higher = more potent) |
| --- | --- |
| TATCTAAAGTATCACATCCAGG | -0.889 |
| TATTGTAGTCCCACACTTCGGA | 0.568 |
| TTTTTCTTGTCTTGACTCGGAG | -0.445 |
| TTCTTTACTAGTAATGATGTTG | 0.0529 |
| TTGAATTTACAGGCTTTGCTTT | -0.455 |
| TTGCTGAAATAGCAGCTTCGGA | -0.935 |
| TTTTTGAAGACTGATCTGCTAA | 0.185 |
| TTTAGCTTCATGGTAGATGGTT | 0.468 |
| TAATTCTAGAACATGGGCCAGA | -0.696 |
| AATCTTTAAGCATCCATCGGGT | -0.577 |
| TAATCTTTAAGCATCCATCGGG | 0.641 |
| TTTACTAGTAATGATGTTGGTC | 0.628 |
| TTTTGCTTCATTTTTGTAGTAC | 0.298 |
| TTGTAGTCCCACACTTCGGAAA | -1.33 |
| ATACTGTCCAAGAATAACCTTT | -0.208 |
